Reference: PubChem BioAssay (NCI)
The panel holds about 79,000 compounds, 15% with a hit somewhere; the sample as a whole holds those more often. Unmarked numbers belong to inactive results. Calls of active or inactive are those of the source. Rule as the data show it: active = growth inhibition above about 70%; inactive = the rest. Where a SMILES comes first, the peptide text is derived from it.

Assays:
[1] = NCI Yeast Anticancer Drug Screen. Data for the rad50 strain (AID 155);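 also: 0% = growth of vehicle-only cultures of the same strain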; conditions: S. cerevisiae rad50 strain growth inhibition; at 50.0 µM; hits give high values
Outline: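 A DNA repair-deficient yeast mutant serves as the test organism; compound-induced growth inhibition is calculated against vehicle-treated cells.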

[2] = NCI Yeast Anticancer Drug Screen. Data for the mec2-1 strain (AID 157); conditions: S. cerevisiae mec2-1 strain, at 50.0 µM, hits give high values
Outline: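 Mutant yeast (mec2-1) grown with compound; growth inhibition relative to vehicle control reported.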

[3] = NCI Yeast Anticancer Drug Screen. Data for the sgs1 mgt1 strain (AID 161);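 also: 0% = growth of cultures given vehicle only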; conditions: S. cerevisiae sgs1 mgt1 strain, at 50.0 µM, hits give high values
Outline: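 Compounds are added to genetically altered yeast, and growth is compared with cultures given vehicle alone to give percent inhibition.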

[4] = NCI Yeast Anticancer Drug Screen. Data for the cln2 rad14 strain (AID 165);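 also: 0% = growth equal to vehicle treated cultures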; conditions: S. cerevisiae cln2 rad14 strain, at 50.0 µM, hits give high values
Outline: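 Readout is yeast growth inhibition versus vehicle-treated controls, using a strain with cln2 and rad14 alterations exposed to compound.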

[5] = NCI Yeast Anticancer Drug Screen. Data for the bub3 strain (AID 167); conditions: S. cerevisiae bub3 mutant strain, at 50.0 µM, hits give high values
Outline: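 Inhibition values come from growth of compound-treated mutant yeast normalised to vehicle-treated controls.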

[6] = NCI Yeast Anticancer Drug Screen. Data for the mlh1 rad18 strain (AID 175); conditions: S. cerevisiae mlh1 rad18 strain growth inhibition; at 50.0 µM; hits give high values
Outline: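 Genetically defined yeast (DNA repair-deficient) exposed to compounds; growth inhibition determined relative to vehicle.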

| Compound | growth inhibition [1] | growth inhibition [2] | growth inhibition [3] | growth inhibition [4] | growth inhibition [5] | growth inhibition [6] |
| --- | --- | --- | --- | --- | --- | --- |
| Cc1cc(=O)c2c(=O)n(-c3ccccc3)[nH]c2[nH]1 | -34.7% | -13.1% | -11.2% | -27.2% | -13.4% | -6.35% |
| Oc1ccc(NCc2ccccc2)cc1 | 32.9% | 8.45% | 16.9% | -3.15% | 21.6% | 16.9% |
| COc1ccc(-c2cc(C(=O)N/N=C/c3ccc([N+](=O)[O-])cc3)c3ccc(C)cc3n2)cc1OC | 43.6% | 13.7% | 39.1% | 14.6% | -1.05% | 46.9% |
| O=C(Nc1cccc(O)c1)OC1CCCCC1 | 25.8% | 6.05% | 25.2% | -18.1% | 34% | 24.4% |
| CCOC(=O)c1c(C(C)=O)cnc2c(C#N)cnn12 | -1.15% | -1.55% | -4.95% | 41% | 0.6% | -10.9% |
| CCCOC(=O)CC(CC(=O)OCCC)C(=O)OCCC | -10.9% | 0.55% | -3.75% | -13.4% | 37.2% | -2.5% |
| CC(C(=O)OCc1ccccc1)(c1ccco1)N1C(=O)OC(c2ccccc2)C1c1ccccc1 (stereo unspecified) | -4.35% | -3.5% | 4.55% | -3.5% | -17.1% | -23.1% |
| C[n+]1c2ccccc2c(CNC(CCC(N)=O)C(=O)O)c2ccccc21 (stereo unspecified) | 83.3% (active) | 87.4% (active) | 80.6% (active) | 61.8% | 73.3% (active) | 87.8% (active) |
| CC1(C)N=C(N)N=C(N)N1c1cccc(/C=C/c2ccc([N+](=O)[O-])cc2)c1 | 2.45% | -7.35% | -6.1% | -43% | -3.3% | 9.75% |
| COc1ccc(C(C#N)NNc2nc(C)cc(=O)[nH]2)cc1OC (stereo unspecified) | -60.1% | -47.5% | -43.2% | -19.6% | -30.9% | -47% |
| O=C1NC(=O)C(c2ccccc2)(c2ccsc2)N1 (stereo unspecified) | 12.3% | -4.3% | 1.95% | 10.6% | 1% | 13.6% |
| COC(=O)CCSc1ccccc1 | 0.55% | -12% | 5.45% | 6.7% | -15.1% | -7.6% |
| O=S1(=O)OC(c2ccc(O)cc2)(c2ccc(O)cc2)c2ccccc21 | 31.6% | -25.9% | 3.1% | 9% | -11.9% | 18.6% |
| Nn1c(-c2ccccc2)n[nH]c1=O | 18.7% | -15.7% | 16.5% | 25.9% | 3.25% | 9.45% |
| COc1ccc(OC)c(COC(=O)c2ccccc2)c1COC(=O)c1ccccc1 | 26.1% | 3.9% | 20.2% | 4.2% | 1.6% | 5.7% |
| NC(=O)NNC(=O)c1nc[nH]c1[N+](=O)[O-] | -24.2% | -3.3% | 11.6% | -15.9% | -18.2% | -13.3% |
| COc1ccc(-n2nc3c(ccc4ccccc43)c2N)cc1 | 2.8% | -8.5% | 16.5% | -2.05% | -0.4% | 8.5% |
| CC(=O)OCCCC(CCCOC(C)=O)OC(C)=O | -7.7% | -6.85% | 12.2% | -12.8% | 5.25% | 29.2% |
| O=S(Cc1cnc2ccccc2c1)c1nc2ccccc2nc1-c1cccs1 (stereo unspecified) | -10.2% | -28.8% | -20.7% | -11% | -8.4% | -11.7% |
| COC(=O)c1cc(C(=O)OC)c(CC(=O)C(=O)Nc2c(C(C)C)cccc2C(C)C)nc1CC(=O)C(=O)Nc1c(C(C)C)cccc1C(C)C | -18.8% | -22.9% | -11.7% | 1.75% | -13.1% | -6.85% |
| CCCCCCCC/C=C/CCCCCCCCCCCC(=O)O | -7.6% | -39.2% | -1.45% | -46.5% | -8.9% | 2.35% |

| Compound | growth inhibition [1] | growth inhibition [2] | growth inhibition [3] | growth inhibition [4] | growth inhibition [5] | growth inhibition [6] |
| --- | --- | --- | --- | --- | --- | --- |
| CN(C)c1ccc(S(=O)(=O)c2ccc3nc(N)nc(N)c3c2)cc1 | 29.2% | 16.2% | 5.45% | -26.5% | -5.9% | 3.85% |
| CC(=O)NC(C(=O)NC(C)C(=O)N1CCCC1C(=O)O)C(C)C (stereo not drawn) (Ac-Val-Ala-Pro-OH; configuration not given here) | 19.1% | -19.5% | -1.1% | 15.1% | 0.6% | -3.65% |
| O=c1[nH]c2cc(Cl)ccc2nc1/C=C(\O)c1cccc(O)c1 | -3.45% | -5.05% | -8.45% | -4.35% | -4.45% | 10.2% |
| COc1cccc2c1C(=O)c1c(OC)c(CBr)cc(OC)c1C2=O | 37.6% | 9.55% | 15.9% | -36.6% | -7.85% | 15.5% |
| CC1=NN(c2nc(N)nc(CO)n2)C(C)(C)C1 | 12.2% | 5.75% | 3.2% | 5.55% | 1% | -72.5% |
| CCCC(=O)NS(=O)(=O)c1ccc(C)cc1 | 2.85% | 7.3% | 3.45% | -24.9% | 0.25% | 5.75% |
| C=C(C)CC1CC(=O)OC1=O (stereo unspecified) | 26% | -16.4% | 13.6% | -21.9% | -9.8% | 4.35% |
| CC(O[Si](C)(C)C(C)(C)C)[C@H](NC(=O)OCC(Cl)(Cl)Cl)C(=O)O (stereo partly specified) | -9.6% | -27.8% | -17.1% | 26.1% | -45% | -14.8% |
| O=C(NCCCl)Nc1[nH]c(=O)ncc1Br | -13.2% | -12.7% | -10.8% | -44.4% | -6.85% | -12.3% |
| CCCCSC(N)=O | -1.5% | 0% | -15.1% | 10.7% | 17.3% | 11.2% |
| CCCN(CCC)S(=O)(=O)c1ccc(NC(=O)Oc2ccccc2OC)cc1 | 41.6% | 3.8% | 31.8% | 20.6% | -7.3% | 22.3% |
| Oc1ccc(Cl)cc1C=Nc1cnc2ccccc2c1 | -14.6% | 24.9% | 1.95% | -10.9% | 9.1% | 17.4% |
| CN(C)CCCN=C(N)N | 1.25% | -20.9% | -23.9% | 20.4% | -57.5% | -4.1% |
| CC(C)CCC[C@@H](C)[C@H]1CC[C@H]2[C@@H]3CC[C@H]4N(C)[C@@H](Cc5ccccc5)CC[C@]4(C)[C@H]3CC[C@]12C | 21.8% | 27.6% | 32.5% | 24.7% | 15.4% | -0.05% |
| COc1ccc(CCNCCCC2c3ccccc3-c3ccccc32)cc1OC | 28.8% | -3.4% | 6.55% | 12.5% | -19.1% | -34.1% |
| CC1(C)COC(c2ccc(C(F)(F)F)cc2C(O)c2ccc3ccccc3c2)=N1 (stereo unspecified) | 11.8% | -2.15% | 3.8% | 10.3% | -3.3% | 10.3% |
| Nc1ncnc2c1nnn2C1C=CC(COS(N)(=O)=O)C1 (stereo unspecified) | 12.2% | 3.75% | 3.7% | -6% | 8.25% | 18.6% |
| CC(=O)c1c(-c2ccc(Cl)cc2)c(C#N)c(=S)n(C2OC(CO)C(O)C(O)C2O)c1C (stereo unspecified) | -2.85% | -6.3% | 6.15% | 14.8% | -5.15% | 12.2% |
| Cc1cc(Oc2cnc(=O)[nH]c2)cs1 | 27.1% | 22.4% | 19.9% | 1.7% | 12% | 10.9% |
| CCN(CC)CCCC(C)n1c(SC)nc2cc(Cl)ccc21 (stereo unspecified) | -11.5% | -32.9% | 9% | -32.6% | 7.2% | -7.7% |
